These results are taken from ChEMBL document CHEMBL3988442, “University of Dundee, Small-Polar-MMV Screening Library” (2021).

About 960 (1.5%) of roughly 66,000 compounds showed an effect of 50% or more. This is one part of a sample in which strong results are shown more often than they occur.

This test deals with Trypanosoma brucei. As to the kind of experiment: Trypanosoma brucei 72 hour study. In kind it is functional, organism-based. Also noted: scale not given: in the data most compounds retested in dose-response had high values.

As for `CNC(=O)[C@@H]1C[C@@H](N)CN1C1CCN(Cc2ccccn2)CC1`, the “Percent Effect” value (30.3 µM, […]) was -17.78%.
In the case of `CNC(=O)[C@@H]1C[C@@H](N)CN1C1CCN(c2ccccc2F)CC1`, the “Percent Effect” value (30.3 µM, […]) was 11.28%.
Regarding `CCNC(=O)[C@@H]1C[C@H](N)CN1C1CCN(c2ccccc2OC)CC1`, the “Percent Effect” value (30.3 µM, […]) stood at 99.36%.
Still for that read-out and setting: the same measure for `O=C(NCCCn1nc2ccccn2c1=O)Nc1ccccc1`: -36.69%; for `OC(COCc1ccco1)CSc1nnc2ccccn12` (configuration not stated): -18.97%.
On to `OC(COCc1ccco1)CN1CCC(Cn2cccn2)CC1` (configuration not stated), for which, under “30 µM, 30.03 µM”, the “Percent Effect” value is -22.56%.
For the compound `Cc1ccc(-n2c(C)nnc2SCC(O)COCc2ccco2)cc1` (configuration not stated), the “Percent Effect” value (30.3 µM, […]) was 100%.
As for `OC(COc1ccccc1)CN1CCC(c2ccn[nH]2)CC1` (configuration not stated), the “Percent Effect” value (30 µM, 30.03 µM) is given as -29.13%.
Turning to `N#Cc1ccc(OCC(O)CN2CCC(c3ccn[nH]3)CC2)cc1` (configuration not stated), the “Percent Effect” value (10 µM) amounted to 5.752%.
With `OC(COc1ccc(F)cc1)CN1CCC(c2ccn[nH]2)CC1` (configuration not stated), the “Percent Effect” value (10 µM) worked out at 90.5%.
For `CN1[C@H](Cn2cccn2)C[C@@H]2CN(Cc3cccs3)CC[C@@H]21.O=C(O)C(F)(F)F.O=C(O)C(F)(F)F.O=C(O)C(F)(F)F`, the “Percent Effect” value (30.3 µM, […]) was -3.772%.
On the same count and under the same terms, the same measure for `CN(C)CCn1c([C@H]2CCCO2)cc2cccnc21`: 1.858%.
For `O=C(O)C(F)(F)F.O=S(=O)(C1CC1)N1CC[C@]2(C[C@@H](Oc3ncccc3F)CO2)C1`, where the note is “30 µM, 30.03 µM”, the “Percent Effect” value is recorded as 13.6%.
`CCc1cnc(N2CC[C@@H]3CN(CCC(C)C)S(=O)(=O)[C@@H]3CC2)nc1.O=C(O)C(F)(F)F`: the “Percent Effect” value (30.3 µM, […]) is recorded as 50.26%.
On the same count and under the same terms, the same measure for `Cc1cnc(N2CC[C@@H]3CN(CCC(C)C)S(=O)(=O)[C@@H]3CC2)nc1`: 13.68%.
Take `CC(C)CN1C[C@H]2CCN(c3ncccn3)CC[C@H]2S1(=O)=O.O=C(O)C(F)(F)F`: where the note is “30 µM, 30.03 µM”, the “Percent Effect” value stood at 7.131%.
Take `COc1ccccc1OCCc1cc(C2CCNC2)n[nH]1.Cl.Cl` (configuration not stated): the “Percent Effect” value (30.3 µM, […]) is listed as -27.23%.
On the same count and under the same terms, the same measure for `CC(=O)N1CCN(C)CC(COCc2ccccc2)C1` (configuration not stated): 18.55%; for `Cc1cnc(C(=O)N2CCC(COCc3ccccc3)C2)cn1` (configuration not stated): -6.003%.
On to `CC(C)(C)C(=O)N1CCC(COCc2ccccc2)C1` (configuration not stated), for which the “Percent Effect” value (30.3 µM, […]) was determined as 100.1%.
`Cc1nn(C)c2c(=O)n(CC(=O)NCc3ccccn3)ccc12`: the “Percent Effect” value (30 µM, 30.03 µM) is on record as -0.211%.
On to `CC(C)C(O)CCNC(=O)Nc1cc(F)ccc1-n1cccn1` (configuration not stated), for which the “Percent Effect” value (30.3 µM, […]) amounted to 88.94%.
On the same count and under the same terms, the same measure for `C[S+]([O-])CCNC(=O)Nc1cc(F)ccc1-n1cccn1` (configuration not stated): -162.3%.
The same measure, in the same setting: the same measure for `CC(C)C(CCO)NC(=O)Nc1cc(F)ccc1-n1cccn1` (configuration not stated): -14.63%.
For the compound `CN(CCO)C[C@@H]1CN(C2CCN(c3ccccc3Cl)CC2)C[C@@H]1CO`, where the note is “30 µM, 30.03 µM”, the “Percent Effect” value turned out to be 13.3%.
Regarding `CC1CN(CC(=O)NC2CCCC2)CCN1c1ccc2nncn2n1` (configuration not stated), where the note is “30 µM, 30.03 µM”, the “Percent Effect” value is listed as -13.42%.
Turning to `CC1CN(Cc2cccnc2)CCN1c1ccc2nncn2n1` (configuration not stated), the “Percent Effect” value by setting is: (30.3 µM, […]) 7.126%; (10 mM, 10 mM as filed; unlikely as a test dose) -16.61%.
For `COc1cccc(CN2CCN(c3ccc4nncn4n3)C(C)C2)c1` (configuration not stated), the “Percent Effect” value (30 µM, 30.03 µM) is recorded as 97.2%.
Turning to `CC1CN(CC2CCCCC2)CCN1c1ccc2nncn2n1` (configuration not stated), the “Percent Effect” value (30 µM, 30.03 µM) is -45.41%.
Same read-out and setting: the same measure for `CC1CN(Cc2cccc(C#N)c2)CCN1c1ccc2nncn2n1` (configuration not stated): -20.22%.
On the same count and under the same terms, the same measure for `CC1CN(CC2CCCC2)CCN1c1ccc2nncn2n1` (configuration not stated): 98.48%.
For `CC(C)(C)c1nc(CNC(=O)N2CCc3ccccc3C2CO)no1` (configuration not stated), the “Percent Effect” value (30.3 µM, […]) is on record as 6.013%.
On the same count and under the same terms, the same measure for `Cc1cc(C(=O)N2CCOC(c3nc(C(C)C)n[nH]3)C2)c(C)s1` (configuration not stated): 17.14%; for `CC(C)(CO)Nc1cc(-c2cn[nH]c2)ncn1.Cl`: -11.12%.
On to `Cc1cc(-c2cnc(N3CCCC(C)C3)nc2C(C)C)on1` (configuration not stated), for which the “Percent Effect” value (30.3 µM, […]) is -16.22%.
Regarding `Cc1cc(-c2cnc(N3CCNC(=O)C3)nc2-c2cccnc2C)on1`, for the setting “30 µM, 30.03 µM”, the “Percent Effect” value came out at 16.74%.
`Cc1cc(-c2cnc(N3CCOCC3)nc2-c2cccnc2C)on1`: under “30.3 µM, […]”, the “Percent Effect” value is reported as -10.3%.
Still for that read-out and setting: the same measure for `Cc1cc(-c2cnc(N3CCCC(C)C3)nc2-c2cccnc2C)on1.Cl` (configuration not stated): 58.57%; for `Cc1cc(-c2cnc(N3CCCCCC3)nc2-c2cccnc2C)on1`: 55.42%; for `Cc1cc(-c2cnc(N3CCC(O)CC3)nc2-c2cccnc2C)on1`: -31.41%.
Consider `Cc1ccc(-c2ccnc(NC(c3ncccc3C)C3CC3)n2)c(C)n1` (configuration not stated), for which the “Percent Effect” value (30 µM, 30.03 µM) was -69.26%.
In the case of `CC(=O)N1CCO[C@@H]2CN(Cc3ccccc3F)C[C@@H]2C1.O=C(O)C(F)(F)F`, the “Percent Effect” value (30.3 µM, […]) is given as -73.74%.
For `O=C1OCCN1CC(=O)N1C[C@H]2CC[C@@H]1CN(Cc1cscn1)C2`, the “Percent Effect” value (30 µM, 30.03 µM) is -38.65%.
`CNc1ccc(C(=O)N(C)Cc2ccc3ccccc3n2)cn1`: where the note is “30.3 µM, […]”, the “Percent Effect” value was 5.672%.
As for `COc1ncccc1C(=O)N1CCC2(CC1)CC(OC)CO2.O=C(O)C(F)(F)F` (configuration not stated), where the note is “30.3 µM, […]”, the “Percent Effect” value is -51.01%.
With `COc1ncccc1C(=O)N1CC[C@]2(C[C@@H](Oc3cccnc3)CO2)C1.O=C(O)C(F)(F)F.O=C(O)C(F)(F)F`, the “Percent Effect” value (30 µM, 30.03 µM) worked out at 55.04%.
For `Cn1ccnc1C(=O)N1CCC2(CC1)CC(Oc1cccnc1)CO2.O=C(O)C(F)(F)F` (configuration not stated), the “Percent Effect” value (30 µM, 30.03 µM) worked out at 24.28%.
With `Cn1ccc(C(=O)NC2CCC23CCN(CC2CCOCC2)CC3)c1.O=C(O)C(F)(F)F` (configuration not stated), under “30 µM, 30.03 µM”, the “Percent Effect” value was -17.43%.
Consider `COCCN1CCCn2c(nc(CNS(C)(=O)=O)cc2=O)C1.O=C(O)C(F)(F)F`, for which the “Percent Effect” value (30.3 µM, […]) is reported as 5.593%.
Take `CC(=O)N1N=C(c2ccccc2)OC1C(=O)NCCc1ccc(O)cc1` (configuration not stated): the “Percent Effect” value runs as follows: (30.3 µM, […]) -23.74%; (10 mM, 10 mM as filed; unlikely as a test dose) -98.13%.
For `CC(=O)N1N=C(c2ccccc2)OC1C(=O)NCCc1ccc(C)cc1` (configuration not stated) the same measures were 99.94% and -45.21%.
In the case of `CC(=O)N1N=C(c2ccccc2)OC1C(=O)NCCc1ccc(Cl)cc1` (configuration not stated), the “Percent Effect” value (30.3 µM, […]) is listed as -41.87% and the “Percent Effect” value (10 mM, 10 mM as filed; unlikely as a test dose) is given as -29.49%.
Take `O=C(Cc1cccc(F)c1)N1CCn2cc(Cn3cccn3)nc2C1.O=C(O)C(F)(F)F`: the “Percent Effect” value (30.3 µM, […]) is on record as -215.4%.
In the case of `CC(C)c1n[nH]c(C2CN(C(=O)c3ccnc(C4CC4)n3)CCO2)n1` (configuration not stated), the “Percent Effect” value (10 µM) is listed as -44.45%.
With `Cc1nc2c(cc1C(=O)O)CCN(Cc1ccsc1)CC2.O=C(O)C(F)(F)F.O=C(O)C(F)(F)F`, the “Percent Effect” value (30.3 µM, […]) was -6.304%.
On the same count and under the same terms, the same measure for `Cc1ncc(CN2CCOC(c3ccc(-c4cc[nH]n4)cn3)C2)s1` (configuration not stated): -10.46%.
For `Cc1ncc(CN2CCOC(c3ccc(-c4ccccc4F)cn3)C2)s1` (configuration not stated), the “Percent Effect” value (30.3 µM, […]) is on record as 93.67%.
Consider `Cc1ncc(CN2CCOC(c3ccc(-c4cnn(C)c4)cn3)C2)s1` (configuration not stated), for which the “Percent Effect” value (30.3 µM, […]) is given as -5.677%.
